Molecules are shown by their SMILES. Results filed as inconclusive are left out. The source made the active and inactive calls. Unless noted, calls follow the shape of the full dose curve.

A short description of experiment [1]: Nuclear factor erythroid 2-related factor 2/antioxidant responsive element (Nrf2/ARE) small molecule agonists: qHTS cell viability counter screen in human keratinocytes (AID 1919968; active = well fitted curve in the direction sought with a large enough effect in the repeat runs; an effect the other way counts as inactive or inconclusive; also: nearly all actives have a fitted effect of over 55% in size). The gist of the method:
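Viability counter-screen: KeratinoSens reporter cells, DMSO-delivered compounds, 23 h at 37 C, CellTiter-Fluor fluorescence.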
In general terms: In qHTS, concentration-response curves come from the screen itself.

A short description of experiment [2]: Nuclear factor erythroid 2-related factor 2/antioxidant responsive element (Nrf2/ARE) small molecule agonists: luciferase reporter gene qHTS assay in human keratinocytes (AID 1919969). Also: nearly all actives have a fitted effect of over 35% in size. Also: potency is read from the fitted curve at half-maximal effect. In general terms: In a reporter assay the amount or activity of a reporter protein is the signal.
The target in experiment [3] is Gonadotropin-releasing hormone receptor (Homo sapiens) (UniProt P30968). In words: Human gonadotropin-releasing hormone receptor (GnRHR) small molecule agonists, calcium flux assay in GnRHR-HEK293 cells (AID 1920063). Also: nearly all actives have a fitted effect of over 35% in size. A digest of the protocol:
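Tox21-format agonist screen using human GnRHR-expressing HEK293 cells and a fluorescent calcium dye; kinetic 3-min fluorescence reading after compound addition, 15-point concentration series run in triplicate.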
For orientation: Calcium flux is commonly read through the fluorescence of an indicator in the cells.

Experiment [4] concerns the target KiSS-1 receptor (Homo sapiens) (UniProt Q969F8). Description: Human kisspeptin (KISS1R) small molecule agonists, calcium flux assay in KISS1R-HEK293 cells (AID 1920064; active = well fitted curve in the direction sought with a large enough effect in the repeat runs; an effect the other way counts as inactive or inconclusive). A digest of the protocol: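 Intracellular calcium mobilization in KISS1R-HEK293 cells was recorded by fluorescence (Ex/Em 480/540) for 3 min following compound addition to cells pre-loaded 1 h with calcium dye.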

A short description of experiment [5]: G protein-coupled receptor (GPCR) small molecule agonists, calcium flux assay: HEK293 wild type cell line counter screen (AID 1920065). The gist of the method: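 In this agonist-mode screen, ATP is the positive control and DMSO the vehicle. Cells grow 18 h before a 1 h dye incubation at 37 C; signal is taken at Ex/Em 480/540 over 3 min.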
A short description of experiment [6]: p53 small molecule agonists, cell-based qHTS assay with human liver microsomes: qHTS cell viability counter screen (AID 1963579). Also: nearly all actives have a fitted effect of over 45% in size. A digest of the protocol:
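p53RE-bla cells, 4,000/well, dosed 5 hours after plating, with human liver microsomes (0.5 mg/mL final) plus NADPH (0.5 mg/mL final), 16 hours at 37 C. Viability read as CellTiter-Glo luminescence after 30 min at room temperature.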

Experiment [7] can be described thus: p53 small molecule agonists, cell-based qHTS assay with rat liver microsomes: qHTS cell viability counter screen (AID 1963580). Also: nearly all actives have a fitted effect of over 45% in size. The gist of the method:
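HCT-116 p53RE-bla, 4,000 cells/well, 5 h pre-incubation; cpd + rat liver microsomes 0.5 mg/mL + NADPH 0.5 mg/mL (final); 16 h, 37 C; CellTiter-Glo, 30 min RT; luminescence.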

Experiment [8] can be described thus: p53 small molecule agonists, cell-based qHTS assay: qHTS cell viability counter screen (AID 1963581). Also: nearly all actives have a fitted effect of over 45% in size. The gist of the method: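 Compounds are pinned onto HCT-116 p53RE-bla cells and left 16 h at 37 C. Following the reporter FRET read, ATP is quantified by CellTiter-Glo luminescence after 30 min at room temperature.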
Experiment [9] concerns the target 5-hydroxytryptamine receptor 2A (Homo sapiens) (UniProt P28223). In words: 5-hydroxytryptamine receptor 2A (HTR2A) small molecule antagonists, cell-based qHTS assay (AID 1963586). Also: nearly all actives have a fitted effect of over 45% in size. The gist of the method: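 Antagonist-mode intracellular calcium assay: DOI (4 nM) added after 5 min compound pre-incubation at room temperature to dye-loaded HTR2A-CHO cells. Fluorescence followed for 3 min, sampled every second.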

For experiment [10] the target is unchanged. In words: 5-hydroxytryptamine receptor 2A (HTR2A) small molecule agonists, cell-based qHTS assay (AID 1963587). Also: nearly all actives have a fitted effect of over 30% in size. The gist of the method: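 Kinetic calcium-flux fluorescence (2 min, 1 sec intervals) after compound addition in agonist mode. HTR2A-CHO cells were cultured 18 h, then dye-loaded 1 h at 37 C.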
Experiment [11] concerns the target Muscarinic acetylcholine receptor M1 (Homo sapiens) (UniProt P11229). In words: Cholinergic receptor muscarinic 1 (CHRM1) small molecule antagonists, cell-based qHTS assay (AID 1963588). Also: nearly all actives have a fitted effect of over 40% in size. A digest of the protocol: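 CHRM1-CHO calcium-flux assay, antagonist mode. Cells were seeded 18 h, dye-loaded 1 h at 37 C and given compound for 5 min at RT, then acetylcholine was added at 50nM. FDSS fluorescence was read 3 min; 15 concentrations, three runs.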

Experiment [12] has the same target. Description: Cholinergic receptor muscarinic 1 (CHRM1) small molecule agonists, cell-based qHTS assay (AID 1963589). Also: nearly all actives have a fitted effect of over 35% in size. A digest of the protocol:
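Stable CHRM1-CHO cells (human receptor) were incubated 18 h, dye-loaded for 1 h at 37 C and exposed to test compounds for agonist activity, with calcium-dependent fluorescence followed kinetically.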

For experiment [13], the target named is Beta-2 adrenergic receptor (Homo sapiens) (UniProt P07550). Description: Adrenergic beta2 receptor (ADRB2) small molecule antagonists, cell-based qHTS assay (AID 1963592). Also: series mostly up to about 92 µM; nearly all actives have a fitted effect of over 50% in size. A digest of the protocol: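 Cells (CHO, stable ADRB2 overexpression) incubated 18-20hr at 37C; compounds added from DMSO; agonist mix (1nM isoproterenol, 100uM IBMX, 25uM Ro-20-1724) added; 0.5hr RT; d2-cAMP and anti-cAMP-cryptate added; 1hr RT; 665/615 nm read.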
Sequence of Beta-2 adrenergic receptor (Homo sapiens) (P07550 whole entry, looked up): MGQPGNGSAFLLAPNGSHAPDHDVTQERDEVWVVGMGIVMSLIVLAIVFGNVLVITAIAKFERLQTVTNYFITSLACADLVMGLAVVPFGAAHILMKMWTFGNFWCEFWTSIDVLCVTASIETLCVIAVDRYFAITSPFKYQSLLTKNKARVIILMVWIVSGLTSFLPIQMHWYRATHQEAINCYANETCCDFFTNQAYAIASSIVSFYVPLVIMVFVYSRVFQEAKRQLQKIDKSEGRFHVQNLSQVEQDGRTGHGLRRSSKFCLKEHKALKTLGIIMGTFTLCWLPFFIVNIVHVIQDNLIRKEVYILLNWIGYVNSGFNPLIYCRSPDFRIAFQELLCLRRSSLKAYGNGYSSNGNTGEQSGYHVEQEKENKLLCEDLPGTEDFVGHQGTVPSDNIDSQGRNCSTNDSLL

Experiment [14] shares this target. In words: Adrenergic beta2 receptor (ADRB2) small molecule agonists, cell-based qHTS assay (AID 1963593).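 Also: CHO cells stably overexpressing human ADRB2.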 The gist of the method: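 CHO cells stably over-expressing ADRB2 were plated overnight at 37C, then dosed with compounds plus a stimulation mix containing 100uM IBMX and 25uM Ro-20-1724 for 0.5hr at room temperature. cAMP was measured by HTRF competition, 1hr.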

For experiment [15], the target named is D(2) dopamine receptor (Homo sapiens) (UniProt P14416). Description: Dopamine D2 receptor (DRD2) small molecule agonists, cell-based qHTS assay (AID 1963594). Also: nearly all actives have a fitted effect of over 35% in size. The gist of the method: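 cAMP accumulation in DRD2-HEK293 cells measured by HTRF after 1 h detection; compounds added 10 min before NKH477 (200nM […]) forskolin-analogue stimulation, 30 min at room temperature, with Ro20-1724 present at 0.1 mM final.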
Sequence of D(2) dopamine receptor (Homo sapiens) (P14416 whole entry, looked up): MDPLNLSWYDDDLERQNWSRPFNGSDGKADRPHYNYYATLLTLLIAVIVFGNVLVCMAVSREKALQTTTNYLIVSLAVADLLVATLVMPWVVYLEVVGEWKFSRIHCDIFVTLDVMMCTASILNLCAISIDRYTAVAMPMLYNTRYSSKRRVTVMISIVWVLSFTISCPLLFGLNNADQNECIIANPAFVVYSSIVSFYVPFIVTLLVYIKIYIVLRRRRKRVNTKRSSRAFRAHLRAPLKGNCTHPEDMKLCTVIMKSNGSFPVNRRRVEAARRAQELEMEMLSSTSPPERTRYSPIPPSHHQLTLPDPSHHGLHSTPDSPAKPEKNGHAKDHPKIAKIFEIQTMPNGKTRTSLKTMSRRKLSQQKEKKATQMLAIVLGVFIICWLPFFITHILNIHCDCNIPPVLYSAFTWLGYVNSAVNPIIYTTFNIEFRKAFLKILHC

Experiment [16] has the same target. Description: Dopamine D2 receptor (DRD2) small molecule antagonists, cell-based qHTS assay (AID 1963595; active = well fitted inhibition curve with a large enough effect in the signal ratio in the repeat runs, with a control signal flat; the % refers to the signal ratio). The gist of the method: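 Antagonist mode in DRD2-HEK293 cells: after compound addition with 0.1 mM Ro20-1724, cells received quinpirole (12 nM) and NKH477 (200 nM) for 30 min at room temperature; HTRF cAMP read after 1 h detection.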
Experiment [17] in a line: cAMP Responsive Elements (CRE) small molecule agonists, cell-based qHTS assay (AID 1963590). The gist of the method: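 FRET-based beta-lactamase readout (LiveBLAzer B/G, 2 h RT) quantified CRE activation in HEK 293T CRE-bla cells after 3 h treatment with DMSO-dissolved compounds.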
Experiment [18] is described as follows: cAMP Responsive Elements (CRE) small molecule antagonists, cell-based qHTS assay (AID 1963591; active = well fitted inhibition curve with a large enough effect in the signal ratio in the repeat runs, not every such curve was filed as active; the % refers to the signal ratio). The gist of the method:
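qHTS in CRE-bla HEK 293T cells: compound in DMSO, then 0.25 uM NKH477 (final), 3 h at 37 °C/5% CO2; beta-lactamase FRET read-out after 2 h substrate incubation.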

The nature of experiment [19]: p53 small molecule agonists, cell-based qHTS assay (AID 1963582; active = well fitted activation curve with a large enough effect in the signal ratio in the repeat runs, not every such curve was filed as active; the % refers to the signal ratio). The gist of the method:
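Agonist activity was scored from beta-lactamase FRET fluorescence in p53RE-bla cells treated 16 h at 37 C with compounds in DMSO, substrate incubation being 2 h at room temperature.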

Sequence of Muscarinic acetylcholine receptor M1 (Homo sapiens) (P11229 whole entry, looked up): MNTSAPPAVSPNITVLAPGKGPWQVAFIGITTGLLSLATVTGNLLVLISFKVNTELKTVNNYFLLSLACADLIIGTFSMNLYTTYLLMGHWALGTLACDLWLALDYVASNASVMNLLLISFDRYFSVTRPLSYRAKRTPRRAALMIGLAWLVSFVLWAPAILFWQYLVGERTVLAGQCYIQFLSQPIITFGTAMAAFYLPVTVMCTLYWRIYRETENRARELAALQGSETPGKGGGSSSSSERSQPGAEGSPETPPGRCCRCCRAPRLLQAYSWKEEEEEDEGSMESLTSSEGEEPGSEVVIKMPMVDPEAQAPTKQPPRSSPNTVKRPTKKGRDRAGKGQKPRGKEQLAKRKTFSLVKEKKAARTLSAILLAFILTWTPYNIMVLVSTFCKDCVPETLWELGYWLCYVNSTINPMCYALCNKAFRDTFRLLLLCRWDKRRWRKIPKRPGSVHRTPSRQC
Sequence of 5-hydroxytryptamine receptor 2A (Homo sapiens) (P28223 whole entry, looked up): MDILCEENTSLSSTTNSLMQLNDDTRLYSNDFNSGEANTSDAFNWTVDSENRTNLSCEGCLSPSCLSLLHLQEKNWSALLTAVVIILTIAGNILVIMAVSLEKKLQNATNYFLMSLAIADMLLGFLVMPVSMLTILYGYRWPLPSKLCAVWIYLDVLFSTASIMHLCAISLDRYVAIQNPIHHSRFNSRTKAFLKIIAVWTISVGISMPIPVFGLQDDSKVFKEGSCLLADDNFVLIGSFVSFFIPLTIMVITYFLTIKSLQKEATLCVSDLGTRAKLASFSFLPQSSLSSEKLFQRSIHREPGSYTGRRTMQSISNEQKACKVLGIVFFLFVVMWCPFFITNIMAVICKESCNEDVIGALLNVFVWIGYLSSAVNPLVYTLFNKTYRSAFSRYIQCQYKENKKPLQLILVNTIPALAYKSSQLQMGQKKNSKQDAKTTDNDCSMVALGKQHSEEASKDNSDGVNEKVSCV
Sequence of Gonadotropin-releasing hormone receptor (Homo sapiens) (P30968 whole entry, looked up): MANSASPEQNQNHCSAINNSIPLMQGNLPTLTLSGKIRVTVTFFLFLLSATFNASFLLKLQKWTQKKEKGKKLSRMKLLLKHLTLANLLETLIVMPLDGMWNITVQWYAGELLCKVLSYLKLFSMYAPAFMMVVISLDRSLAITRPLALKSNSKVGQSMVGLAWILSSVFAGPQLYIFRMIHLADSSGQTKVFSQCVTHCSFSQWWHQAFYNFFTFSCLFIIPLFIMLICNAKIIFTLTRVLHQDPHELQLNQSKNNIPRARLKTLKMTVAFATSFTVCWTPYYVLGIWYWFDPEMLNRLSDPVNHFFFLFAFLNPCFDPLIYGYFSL
Sequence of KiSS-1 receptor (Homo sapiens) (Q969F8 whole entry, looked up): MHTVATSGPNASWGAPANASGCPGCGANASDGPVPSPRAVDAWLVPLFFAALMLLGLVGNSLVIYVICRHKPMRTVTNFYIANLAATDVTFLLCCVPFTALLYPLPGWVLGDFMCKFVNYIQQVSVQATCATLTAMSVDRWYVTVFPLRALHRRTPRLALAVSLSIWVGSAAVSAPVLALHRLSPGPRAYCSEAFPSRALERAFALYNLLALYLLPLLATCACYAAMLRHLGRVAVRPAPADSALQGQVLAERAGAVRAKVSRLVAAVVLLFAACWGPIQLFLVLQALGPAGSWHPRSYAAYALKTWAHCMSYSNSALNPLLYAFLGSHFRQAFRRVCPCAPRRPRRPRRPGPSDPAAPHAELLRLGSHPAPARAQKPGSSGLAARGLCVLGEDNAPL

Turning to `CC(C)(C)OC(=O)c1ncn2c1[C@@H]1CCCN1C(=O)c1c(Br)cccc1-2`, the Potency result in experiment [1], in experiment [2], in experiment [3], in [4], in [5] and in experiment [6] was “inactive” in each case. The Potency result in experiment [7], in [8], in experiment [9], in experiment [10], in experiment [11] and in experiment [12] was “inactive” throughout. For the same compound, the Potency result in experiment [13], in [14], in [15] and in experiment [16] was “inactive” in each case.
Take `CCc1ccccc1N`: the Potency entry in experiment [1], in experiment [2], in experiment [3], in experiment [4], in [5] and in experiment [6] was “inactive” in each case. The Potency entry in experiment [7], in [8], in experiment [9], in experiment [10], in experiment [11] and in [12] was “inactive” each time. Moreover, the Potency entry in experiment [17], in experiment [18], in experiment [13], in experiment [15] and in experiment [16] was “inactive” in each case.
With `CC(C)(C)c1ccc(CCOc2ncnc3ccccc23)cc1`, the Potency result in [1], in [2], in experiment [3], in experiment [4], in experiment [5] and in experiment [6] was “inactive” each time. The Potency entry in [7], in [8], in [9], in [10], in experiment [11] and in experiment [12] was “inactive” throughout. Moreover, the Potency entry in [17], in experiment [18], in experiment [13], in experiment [15] and in experiment [16] was “inactive” throughout.
On to `O=c1[nH]c2ccccc2o1`, for which the Potency entry in experiment [1], in experiment [2], in experiment [3], in experiment [4], in [5] and in experiment [6] was “inactive” in each case. Further, the Potency result in experiment [7], in [8], in experiment [9], in [10], in experiment [11] and in experiment [12] was “inactive” throughout. Moreover, the Potency entry in [17], in experiment [18], in [15] and in [16] was “inactive” in each case.
In the case of `Cc1ccc(S(=O)(=O)N[C@@H](CCCCN)C(=O)CCl)cc1`, the Potency result in experiment [1], in experiment [2], in experiment [3], in experiment [4], in experiment [5] and in experiment [6] was “inactive” in each case. Also, the Potency entry in experiment [7], in experiment [8], in [10], in [11], in experiment [12] and in experiment [17] was “inactive” throughout. Also, the Potency entry in [18], in experiment [13], in experiment [15] and in experiment [16] was “inactive” in each case.
Consider `CCOP(=S)(OCC)SCSP(=S)(OCC)OCC`, for which the Potency result in experiment [1], in [3], in experiment [4], in experiment [5], in [6] and in [7] was “inactive” each time. Also, the Potency entry in experiment [19], in experiment [12], in [18], in experiment [13], in experiment [15] and in [16] was “inactive” in each case. In addition, the Potency in [2] is 68.6 µM (active).
As for `ClCBr`, the Potency entry in experiment [1], in experiment [2], in [3], in experiment [4], in [5] and in [6] was “inactive” in each case. For the same compound, the Potency result in experiment [7], in experiment [8], in [11], in experiment [12], in experiment [17] and in experiment [18] was “inactive” throughout. The Potency entry in experiment [13], in experiment [15] and in experiment [16] was “inactive” throughout.
In the case of `CCOP(=S)(S)OCC`, the Potency result in [1], in experiment [3], in [4], in experiment [5], in [6] and in experiment [7] was “inactive” in each case. Moreover, the Potency entry in [19], in [10], in [11], in experiment [12], in experiment [17] and in [18] was “inactive” in each case. Moreover, the Potency result in [13], in experiment [14], in [15] and in experiment [16] was “inactive” throughout. Moreover, the Potency in experiment [2] is 64.4 µM (active).

Source of the values: PubChem BioAssay (Tox21).
